AmpC detergent: qHTS Inhibitors of AmpC Beta-Lactamase (assay with detergent); AID 485294, 2010; actives 0.041% (n = 370,000); Potency, µM (titrated, usually from 114 µM), most hits filed as inhibitors; AmpC hydrolysis of nitrocefin, absorbance 480 nm, 0.01% Triton; also: nearly all actives have a fitted effect of over 25% in size
Target sequence (P00811 whole entry, looked up): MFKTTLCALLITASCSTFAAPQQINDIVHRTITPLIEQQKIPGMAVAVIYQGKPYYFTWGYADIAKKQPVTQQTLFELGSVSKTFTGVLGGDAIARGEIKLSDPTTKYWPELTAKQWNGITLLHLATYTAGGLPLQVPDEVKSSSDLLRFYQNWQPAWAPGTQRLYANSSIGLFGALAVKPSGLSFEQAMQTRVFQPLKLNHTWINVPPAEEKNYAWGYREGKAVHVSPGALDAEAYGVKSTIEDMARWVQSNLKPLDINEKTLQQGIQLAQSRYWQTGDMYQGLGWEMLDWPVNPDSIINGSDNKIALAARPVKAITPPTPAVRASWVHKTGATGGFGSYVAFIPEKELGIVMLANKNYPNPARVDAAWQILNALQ
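20 mM phosphate pH 7.0 + 0.01% (detergent screen) or 0.0001% Triton X-100; 5.3 nM AmpC reagent; cpd preinc 15 min RT; nitrocefin (800 uM stock) to start; A480 q20 s × 4 min; Activity was normalised to no-enzyme and no-compound control wells.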
LmPK inhibitor: qHTS Assay for Inhibitors of Leishmania Mexicana Pyruvate Kinase (LmPK) | purified LmPK, Kinase-Glo ATP luminescence, 1 h | actives 0.37% (n = 290,000) | AID 1721, 2009 | Potency, µM (titrated, usually from 57.5 µM), usual class: inhibitors | Q27686
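In 50 mM imidazole pH 7.2 with 7 mM MgCl2, LmPK (0.1 nM) turned over PEP (0.5 mM) and ADP (0.1 mM) for 1 h at room temperature. Luciferase read-out of ATP.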
AmpC inh no detg: qHTS Inhibitors of AmpC Beta-Lactamase (assay without detergent). P00811. AmpC nitrocefin hydrolysis, absorbance 480 nm, 0.0001% Triton. Potency, µM (top dose mostly 57.1 µM), hits mostly inhibitors. actives 0.52% (n = 330,000). AID 485341, 2010; also: nearly all actives have a fitted effect of over 20% in size
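20 mM phosphate pH 7.0 + 0.01% (detergent screen) or 0.0001% Triton X-100; 5.3 nM AmpC reagent; cpd preinc 15 min RT; nitrocefin (800 uM stock) to start; A480 q20 s × 4 min; Activity was normalised to no-enzyme and no-compound control wells.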
TbPYK inhibitor: qHTS of Trypanosoma Brucei Inhibitors | pyruvate kinase (Trypanosoma brucei), Q57TT1 | actives 0.12% (n = 410,000) | Potency, µM (top dose mostly 76.8 µM), usual class: inhibitors | TbPYK enzyme, Kinase-Glo Plus ATP luminescence, 45 min; also: nearly all actives have a fitted effect of over 50% in size
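Quantitative HTS: titrated library compounds versus trypanosomal pyruvate kinase in TEA buffer (pH 7.2) containing KCl, MgCl2, BSA and Tween-20. Reactions were initiated with ADP, 130 uM final. Kinase-Glo Plus luminescence was read after 45 min at RT.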
RE007 growth inh: qHTS Assay for Inhibitors of the HIV-1 protein Vpr; actives 0.21% (n = 360,000); S. pombe RE007 Vpr strain, BacTiter-Glo ATP luminescence, 24 h; AID 651644, 2012; Potency, µM (titrated, usually from 92.2 µM), hits mostly inhibitors; active = well fitted falling curve with a large enough effect; inconclusive = small, poorly fitted or top-dose-only effect; inactive = no such curve, though single readings can be large or run the other way; also: nearly all actives have a fitted effect of over 50% in size
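Fission yeast strain RE007, carrying one chromosomally integrated HIV-1 vpr copy, was seeded at OD 0.01 in PMG+AL medium with 23 nL pinned compound. After 24 h at 30 °C and 99% humidity, viability was read by BacTiter-Glo luminescence.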
FBPA Giardia inh: qHTS Assay for Inhibitors of Fructose-1,6-bisphosphate Aldolase from Giardia Lamblia; A8B2U2; purified Giardia FBPA; Potency, µM (doses to about 59.6 µM), hits mostly inhibitors; actives 0.71% (n = 290,000); also: nearly all actives have a fitted effect of over 55% in size
Target sequence (A8B2U2 whole entry, looked up): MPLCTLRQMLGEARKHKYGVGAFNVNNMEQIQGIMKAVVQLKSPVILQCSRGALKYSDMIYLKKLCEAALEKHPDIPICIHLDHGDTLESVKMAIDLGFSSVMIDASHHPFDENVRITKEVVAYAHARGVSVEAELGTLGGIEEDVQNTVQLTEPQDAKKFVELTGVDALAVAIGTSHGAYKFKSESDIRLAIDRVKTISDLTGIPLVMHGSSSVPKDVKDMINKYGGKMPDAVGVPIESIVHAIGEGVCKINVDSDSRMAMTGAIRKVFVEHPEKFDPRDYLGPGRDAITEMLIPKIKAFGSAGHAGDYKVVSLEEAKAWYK
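Giardia FBPA (40 nM reagent) was preincubated 10 min at RT with compound (up to 57.5 uM final), then substrate plus GAPDH/TPI/NAD/arsenate coupling system with diaphorase/resazurin was added; resorufin fluorescence (525/598 nm) was read after 20 min.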
Large screens that a line does not name were inactive; ! = a repeat was not active. The list is not random: actives were taken first. Their share in the collection is about 1.4%. Unless noted, calls follow the shape of the dose curve; as a rule, active = well fitted curve in the direction sought with a large enough effect; inconclusive = small, poorly fitted or top-dose-only effect, or another doubt; inactive = no such curve, though single readings can be large; an effect the other way counts as inactive or inconclusive.

O=C(NCCOCCn1c(=O)oc2ccccc21)Nc1ccc(F)cc1F	none (no result: LmPK inhibitor, AmpC inh no detg, RE007 growth inh, FBPA Giardia inh)
CCn1c(CNC(=O)c2ccc(OC)cc2)nnc1SCC(=O)Nc1ccc(F)cc1	none (no result: LmPK inhibitor, AmpC inh no detg, RE007 growth inh, FBPA Giardia inh)
O/N=C/c1ccccc1OCc1ccccc1Cl	RE007 growth inh 45µM
CCOc1ccc(CCNC(=O)c2sc3ncccc3c2-n2cccc2)cc1OCC	none (no result: LmPK inhibitor, AmpC inh no detg, RE007 growth inh, FBPA Giardia inh)
COCCCNC(=O)CCn1c(=O)c2ccccc2n(CC(=O)Nc2cc(Cl)ccc2OC)c1=O	none (no result: LmPK inhibitor, AmpC inh no detg, RE007 growth inh, FBPA Giardia inh)
CN(CC(=O)Nc1cccc(F)c1)S(=O)(=O)c1ccc2c(c1)n(C)c(=O)c(=O)n2C	none (no result: LmPK inhibitor, AmpC inh no detg, RE007 growth inh, FBPA Giardia inh)
COc1ccc(/C=N/Nc2ncc(-c3ccccc3)cn2)c(OC)c1	AmpC detergent inconclusive
Oc1ccc2ccccc2c1N=Nc1ccccn1	RE007 growth inh 35µM
CC(=O)N1CCc2c(sc3c2c(=O)n(-c2ccccc2)c(=O)n3Cc2cccc(C(F)(F)F)c2)C1	none (no result: LmPK inhibitor, AmpC inh no detg, RE007 growth inh, FBPA Giardia inh)
COc1cc(Cl)c(C)cc1NC(=O)CCCN1C(=O)C(c2ccccc2)Oc2cccnc21 (stereo not drawn)	none (no result: LmPK inhibitor, AmpC inh no detg, RE007 growth inh, FBPA Giardia inh)
O=c1ccn(-c2cccc(C(F)(F)F)c2)nc1-c1ccn(-c2ccccc2F)n1	FBPA Giardia inh 16µM
CCN(CC)C(=O)c1ccc(NC(=O)c2cccc(F)c2)cc1	LmPK inhibitor 28.2µM
CCCN1CCC(=O)N(C(CSc2ccc(Br)cc2)CC(C)C)CC1 (stereo not drawn)	none (no result: AmpC detergent, LmPK inhibitor, AmpC inh no detg, TbPYK inhibitor, RE007 growth inh)
O=C(O)CCCNc1cc(N2CCC3(CC2)OCCO3)c2noc3c2c1C(=O)c1ccccc1-3	LmPK inhibitor inconclusive, FBPA Giardia inh inconclusive (no result: TbPYK inhibitor, RE007 growth inh)
CC(=O)NCCNc1nc2cc(-c3ccccc3CO)sc2c(=O)n1C	RE007 growth inh 28.2µM (no result: AmpC detergent, LmPK inhibitor, AmpC inh no detg, FBPA Giardia inh)
O=C(CCc1nc2cccnc2n1Cc1ccccc1)NCc1cccc(Cl)c1	none (no result: LmPK inhibitor, AmpC inh no detg, RE007 growth inh, FBPA Giardia inh)
Cc1cc(C)c(SSc2nnnn2-c2ccccc2)c(C)c1	TbPYK inhibitor 3.55µM (no result: AmpC detergent, LmPK inhibitor, AmpC inh no detg, FBPA Giardia inh)
NC(Cc1cc(O)c(O)cc1O)C(=O)O (stereo not drawn)	AmpC detergent 50µM, AmpC inh no detg 7.1µM (no result: LmPK inhibitor, TbPYK inhibitor, RE007 growth inh)
C[C@](N)(Cc1ccc(O)c(O)c1)C(=O)O	AmpC detergent inconclusive, AmpC inh no detg inconclusive, FBPA Giardia inh 18µM!
O/N=C/c1ccccc1OCc1ccc(Cl)cc1	none
O=C(COc1ccccc1)Nc1nccs1	LmPK inhibitor 14µM
CCCOc1ccc(N2C(=O)CC(N3CCN(c4ccccc4OC)CC3)C2=O)cc1 (stereo not drawn)	AmpC detergent inconclusive, RE007 growth inh inconclusive
CC(=O)c1cc(-c2ccccc2)n(CC(=O)Nc2cccc(C)c2)c1C	AmpC detergent inconclusive, AmpC inh no detg 14µM
CC(C)CCNS(=O)(=O)c1ccc(N2CCCCS2(=O)=O)cc1	none (no result: LmPK inhibitor, AmpC inh no detg, RE007 growth inh, FBPA Giardia inh)
CCOC(=O)C1CCN(C(=O)Cn2ncc3c4ccccc4n(Cc4ccc(F)cc4)c3c2=O)CC1	none (no result: LmPK inhibitor, AmpC inh no detg, RE007 growth inh, FBPA Giardia inh)
C=CCOc1ccc(Br)cc1/C=N/O	AmpC detergent inconclusive
CCOC(=O)C1=C(O)c2ccccc2C(=O)/C1=C\c1ccc(CC)cc1	LmPK inhibitor inconclusive, TbPYK inhibitor inconclusive, RE007 growth inh inconclusive, FBPA Giardia inh 7.9µM
COC(=O)C(N)Cc1ccc(O)c(O)c1 (stereo not drawn)	FBPA Giardia inh inconclusive
Cc1cc(Cl)ccc1NNC(N)=S	RE007 growth inh 16µM, FBPA Giardia inh inconclusive
Fc1ccc(NCc2cn3ccccc3n2)cc1	LmPK inhibitor 11µM, FBPA Giardia inh inconclusive
COc1cccc(Cn2ncc3c4sc(B(O)O)cc4n(C)c3c2=O)c1	AmpC detergent 1.1µM, AmpC inh no detg 2.2µM (no result: LmPK inhibitor, TbPYK inhibitor, RE007 growth inh, FBPA Giardia inh)
COc1cccc(-n2cc(C(=O)Nc3cccc(C(F)(F)F)c3)c3ccccc3c2=O)c1	none (no result: LmPK inhibitor, AmpC inh no detg, RE007 growth inh, FBPA Giardia inh)
O=C1CCC(=O)N1CC(=O)N1CCCc2ccccc21	AmpC detergent inconclusive
CCCOc1ccc(C2=NC(c3ccc(F)cc3)=Nc3ccc(OC)cc3N2)cc1	none (no result: LmPK inhibitor, AmpC inh no detg, RE007 growth inh, FBPA Giardia inh)
Cc1ccccc1CC(=O)N1CCN(C(=O)c2ccco2)CC1	none
NC(=S)NNc1cc(Cl)cc(Cl)c1	RE007 growth inh 8.9µM, FBPA Giardia inh inconclusive
Cc1ccc(-n2ncc(C(=O)NCCCN3CCc4ccccc4C3)c2C2CCN(C(=O)OC(C)(C)C)CC2)cc1C	none (no result: LmPK inhibitor, AmpC inh no detg, RE007 growth inh, FBPA Giardia inh)
CCCn1c2ccccc2c2cnn(CC(=O)NCCCN(Cc3ccccc3)C(C)C)c(=O)c21	none (no result: LmPK inhibitor, AmpC inh no detg, RE007 growth inh, FBPA Giardia inh)
CC(C)(C)C(=O)Nc1cc(-c2cccc(Br)c2)nn1-c1ccccc1	none (no result: LmPK inhibitor, AmpC inh no detg, RE007 growth inh, FBPA Giardia inh)
Cc1ccc(C(=O)COC(=O)COc2ccccc2[N+](=O)[O-])s1	none (no result: LmPK inhibitor, FBPA Giardia inh)
COc1ccc(NC(=O)Cn2c(=O)n(C(C)C)c(=O)c3oc4ccccc4c32)cc1Cl	none (no result: LmPK inhibitor, AmpC inh no detg, RE007 growth inh, FBPA Giardia inh)
COc1cc(C(=O)NC(=S)Nc2ccccc2N2CCOCC2)cc(OC)c1OC	LmPK inhibitor inconclusive, AmpC inh no detg 16µM (no result: FBPA Giardia inh)
COc1ccc(-c2ccc(-c3nc4c(c(=O)[nH]c(=O)n4Cc4ccccc4)n3C)o2)c([N+](=O)[O-])c1	FBPA Giardia inh inconclusive
c1csc(-c2nc(CN3CCSCC3)cs2)c1	LmPK inhibitor 15.8µM, TbPYK inhibitor inconclusive
